From PubChem BioAssay AID802 (Columbia University Molecular Screening Center, 2007) come the findings set out here.

Each structure is given as a SMILES string. Hit rate of the full screen: of about 95,000 compounds, about 460 (0.48%) were called active. This is one part of a sample in which actives are shown more often than they occur.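 How the source made its calls: active means inhibition above the batch mean plus 3 SD, with images confirmed as a hit by eye (cut at about 37% in these data); inconclusive means inhibition above that limit but hit not confirmed in images; inactive means inhibition not above that limit.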

This experiment is described as follows: blockers of endothelial VCAM-1 upregulation by TNFa – imaging, HUVEC, TNFa stimulus, immunofluorescence, primary screen (AID 802).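 Further: 0% = TNF-stimulated DMSO wells and 100% = unstimulated control wells.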 As to conditions: HUVEC TNFa-induced VCAM-1 immunofluorescence, high-content imaging; at 2 µM; stronger effect = higher value.
Broadly, the inhibition is the drop in the measured response relative to a control, in per cent. For the compound `COc1ccccc1/C=C/C1=NC(=C\N(C)C)/C(=O)O1`, the inhibition is 5.1% (inactive).

On to `Cc1ccc(F)cc1NC(=O)c1cccc(N(C)C)c1`, for which the inhibition was -5.6% (inactive).

In the case of `Cc1cc(NC(=O)CS(=O)(=O)c2cn(C)c3ccccc23)no1`, the inhibition was 28.9% (inactive).

On to `CCc1cc(C(c2ccccc2OC)N2CCOCC2)c(NC(=O)c2ccccc2)s1` (stereo not given), for which the inhibition was 3.5% (inactive).

Turning to `C=CCOC(=O)C1=C(C)NC(C)=C(C(=O)OCC=C)C1c1cccs1`, the inhibition was 3.8% (inactive).

In the case of `O=C(/C=C/Nc1ccccc1)c1cnc(-c2ccccc2)s1`, the inhibition was -1.5% (inactive).

For the compound `O=C(c1ccc2c(c1)OCCO2)C1CCN(S(=O)(=O)c2cccc(F)c2)CC1`, the inhibition is -12.7% (inactive).

As for `Cc1cc(-c2ccccc2)nc(N2CCC(C(=O)NC34CC5CC(CC(C5)C3)C4)CC2)n1`, the inhibition was -5.8% (inactive).

Consider `C=CCn1c(N)c(C(=O)OCC(C)C)c2nc3ccccc3nc21`, for which the inhibition is 94.4% (active).

On to `CCOc1ccc(NC(=O)Nc2cc(C)ccc2OC)cc1`, for which the inhibition is 11.7% (inactive).

With `COc1ccc(CCN(Cc2cc3cccc(C)c3[nH]c2=O)C(=O)N2CCCC2)cc1OC`, the inhibition was 91.4% (active).

With `COc1ccc(Nc2ncc(C(=O)N3CCN(c4ccccc4OC)CC3)c3ccccc23)cc1`, the inhibition was 26.1% (inactive).

Take `Cc1cc(C)n(-c2cc(Oc3ccccc3)ncn2)n1`: the inhibition is 13.4% (inactive).

For the compound `Cc1cc(C)n(-c2nnc(C)n2NC(=O)c2cccc(Cl)c2)n1`, the inhibition was -8.8% (inactive).

As for `CCc1ccc(Nc2ncc3c(n2)CC(c2ccco2)CC3=O)cc1` (stereo not given), the inhibition is -20.6% (inactive).

In the case of `COc1ccc(C2C(C(C)=O)=C(O)C(=O)N2c2nccs2)cc1` (stereo not given), the inhibition was 12.3% (inactive).

For `CCc1nnc(NC(=O)CSc2nc3ccccc3c(=O)n2CCCOC)s1`, the inhibition is 1.6% (inactive).

For the compound `O=S(=O)(NCc1cccnc1)c1ccc(Cl)nc1`, the inhibition was 0.2% (inactive).

Consider `Cc1ccccc1N1CCN(CCCOc2ccc3c(C)cc(=O)oc3c2)CC1`, for which the inhibition is -7.7% (inactive).

In the case of `CC(CCc1ccccc1)NC(=O)c1ccc(Br)o1` (stereo not given), the inhibition was 95.4% (active).

Take `Cc1cccc(S(=O)(=O)CC(=O)Nc2nc(-c3ccccc3)cs2)c1`: the inhibition was -5.3% (inactive).

Turning to `Cc1nnsc1S(=O)(=O)Cc1ccccc1Cl`, the inhibition was 1.2% (inactive).

`CC(C)CNC(=S)NNC(=O)c1nn(C)cc1Cl`: the inhibition was 5.2% (inactive).

On to `Cc1cc(NC(=O)CSc2nc(C(C)C)nc3sc4c(c23)CCC(C)C4)no1` (stereo not given), for which the inhibition is 18.6% (inactive).

As to `Cc1nc([N+](=O)[O-])nn1C12CC3CC(CC(Br)(C3)C1)C2`, the inhibition is 11.3% (inactive).

Consider `O=C(CN1C(=O)C2C3C=CC(C3)C2C1=O)Nc1nc(-c2ccccn2)cs1` (stereo not given), for which the inhibition was 11% (inactive).

In the case of `COc1ccc(N2CCN(Cc3cc(=O)oc4ccc5ccccc5c34)CC2)cc1`, the inhibition is 9.8% (inactive).

Regarding `CC1CCN(S(=O)(=O)c2ccc(S(=O)(=O)NCc3ccco3)cc2)CC1`, the inhibition was -20.1% (inactive).

Take `CCOc1ccc(NC(=O)CCS(=O)(=O)c2ccc3c(c2)CCCN3C(=O)CC)cc1`: the inhibition was 0.8% (inactive).

Take `COc1cc(NS(=O)(=O)c2ccc(N/C=C(\C=O)c3nc4cc(Cl)ccc4o3)cc2)nc(OC)n1`: the inhibition was -2.6% (inactive).

Consider `CC(C)c1ccc(/C=C/C(=O)NNC(=O)c2cccnc2)cc1`, for which the inhibition is -5.5% (inactive).

Turning to `O=C1Cc2ccccc2Sc2ccc(Cl)cc21`, the inhibition is 10% (inactive).

Regarding `COc1ccc(/C=N\NC(=O)c2sc(N)nc2C)cc1OC`, the inhibition was -10.1% (inactive).

Consider `O=C(Nc1cc2c3c(c1)C1CCCC1CN3CC1CCCC21)c1ccc([N+](=O)[O-])cc1` (stereo not given), for which the inhibition was 3% (inactive).

Take `COc1ccccc1CNC(=O)c1ccc(SC)cc1OC`: the inhibition is 18.6% (inactive).

With `CCOc1ccccc1NC(=O)c1cccnc1`, the inhibition is -0.4% (inactive).

Consider `O=C(/C=C/c1ccco1)Nc1cccc(-c2nc3ccccc3[nH]2)c1`, for which the inhibition was 9.8% (inactive).

As to `COc1ccc(Nc2cc(=O)oc3ccccc23)cc1`, the inhibition is 88.9% (active).

Take `CC1CC(C)CN(S(=O)(=O)c2cccc(C(=O)N3C(=O)c4cccc(N)c4C3=O)c2)C1` (stereo not given): the inhibition is -20.1% (inactive).

Turning to `Cc1ccc(NC(=S)Nc2ncccc2C)c(C)c1`, the inhibition was 2.5% (inactive).

In the case of `CCC(C)(C)n1nnnc1CN1CCN(c2nc3ccc(C)cc3cc2C#N)CC1`, the inhibition was 3.1% (inactive).

For `Cc1cccc(N2CCN(S(=O)(=O)c3ccc4[nH]c(=O)c(=O)[nH]c4c3)CC2C)c1` (stereo not given), the inhibition was 3.1% (inactive).

For the compound `Cc1ccc(-c2nn(C(C)(C)C)c3ncnc(N)c23)cc1`, the inhibition was 40.8% (active).

For `O=C(O)CSc1nccn1-c1cccc(Cl)c1`, the inhibition was -15% (inactive).

Regarding `COC(=O)c1cc2nc(-c3ccccc3)cc(C(F)(F)F)n2n1`, the inhibition is -20.1% (inactive).

Take `CC(CNC(=O)c1ccc(Br)o1)NC(=O)c1ccc(Br)o1` (stereo not given): the inhibition is -12.4% (inactive).

Take `CCOc1cccc(C(=O)Nc2nnc(-c3cccs3)s2)c1`: the inhibition was -0.3% (inactive).

As for `O=C(c1ccccn1)c1ncc(C(F)(F)F)cc1Cl`, the inhibition is 2.2% (inactive).

`CCn1c2ccccc2c2cc(NC(=O)C/C(C)=N/NC(=O)c3ccccc3N)ccc21`: the inhibition was 1.3% (inactive).

Turning to `c1ccc(CSc2nnc(-c3ccco3)n2Cc2ccccc2)cc1`, the inhibition is -1.6% (inactive).

In the case of `O=C(CSc1ncnc2c1cnn2CCc1ccccc1)Nc1ccc(F)cc1`, the inhibition is 1.7% (inactive).

`COc1ccc(CC(=O)Nc2ccc(-c3nnc(-c4ccc(C)cc4)o3)cc2)cc1`: the inhibition is -1.2% (inactive).

Take `S=c1nccc(-c2cc(Cl)sc2Cl)[nH]1`: the inhibition is 2% (inactive).

Consider `CC(C)(C)Cc1nnc(NC(=O)c2cc(-c3ccccc3)nc3ccccc23)s1`, for which the inhibition was -0.7% (inactive).

For `Cc1ccc(Nc2nc(C)cc(C)c2C(N)=O)cc1`, the inhibition was 7.1% (inactive).

Consider `Cc1c(NC(=O)/C=C/C(=O)O)cccc1[N+](=O)[O-]`, for which the inhibition was 3.3% (inactive).

As to `COC(=O)c1ccc(S(=O)(=O)N2CCC(c3nc4ccccc4o3)CC2)cc1`, the inhibition was -1.2% (inactive).

In the case of `COc1ccccc1NC(=O)C1CCCN(c2cc(C)nc3ncnn23)C1` (stereo not given), the inhibition was 3.1% (inactive).

For `CSCc1cc(N2CCOCC2)nc(SCc2ccc(Cl)cc2Cl)n1`, the inhibition was 5.1% (inactive).

`CCNC(=O)c1sccc1-n1cccc1`: the inhibition is 32% (inactive).

Regarding `CC(O)CN(Cc1ccc(Cl)cc1)CC(C)O` (stereo not given), the inhibition was -2.6% (inactive).

For `C=CCn1c(SCC(=O)c2ccc(Br)cc2)nnc1C(C)NC(=O)Cc1ccc(OC)cc1` (stereo not given), the inhibition was 12.4% (inactive).

Take `CCn1nccc1C(=O)Nc1ccc(Cl)c(Cl)c1`: the inhibition is 2.3% (inactive).

With `O=C(NCCCN1CCOCC1)c1cnn2c(-c3ccccc3)cc(-c3ccccc3)nc12`, the inhibition is 12% (inactive).

With `Cc1cc2cc(CNC(=O)c3cccs3)ccc2[nH]1`, the inhibition is 11.4% (inactive).

Regarding `COc1ccc(C(=O)Nc2nc(-c3ccc(S(=O)(=O)N4CCOCC4)cc3)cs2)cc1`, the inhibition was -4.5% (inactive).

Consider `CCOC(=O)C(=O)Nc1nc(-c2ccccc2)c(CC)s1`, for which the inhibition is 4.9% (inactive).

For `S=C(NCCC1=CCCCC1)Nc1ccccc1`, the inhibition is 2.2% (inactive).

With `Cc1ccccc1NC(=S)Nc1cccc([N+](=O)[O-])c1`, the inhibition was -16.9% (inactive).

Regarding `CCOC(=O)N1CCN(C(c2cccnc2)c2ccc3cccnc3c2O)CC1` (stereo not given), the inhibition was 9.9% (inactive).

Turning to `CC(=O)c1ccc(Oc2cc(C)nc(-n3nc(C)cc3C)n2)cc1`, the inhibition is 75.8% (active).

For `FC(F)(F)c1cc(-c2ccco2)nc(NCc2ccc(Cl)cc2)n1`, the inhibition was 9.6% (inactive).

As for `COc1cc(/C=C2\SC(=S)N(Nc3ncc(C(F)(F)F)cc3Cl)C2=O)cc(OC)c1OC`, the inhibition was 14.4% (inactive).

Regarding `COc1ccc2oc(C)c(NC(C)=O)c2c1`, the inhibition was 0.3% (inactive).

Regarding `COC(=O)C1=C(C(=O)c2ccc(C)cc2)C(c2ccccc2)n2nnnc2N1` (stereo not given), the inhibition is 5.8% (inactive).

On to `O=C(Cc1ccc(-n2c(=O)[nH]c3ccccc3c2=O)cc1)N1CCN(c2cccc(Cl)c2)CC1`, for which the inhibition is 1.3% (inactive).

For the compound `CCCOC(=O)c1[nH]c2c(c1C)C(=O)CC(c1cccs1)C2` (stereo not given), the inhibition was 65% (active).

As for `CCOc1ccccc1N=C1NC(=O)CS1`, the inhibition was -6.9% (inactive).

In the case of `O=C(CN1CCSCC1)N/N=C/c1ccc(F)cc1`, the inhibition was -11.6% (inactive).

`Cc1ccoc1C(=O)Nc1cccc(Oc2ccccc2)c1`: the inhibition was -7.5% (inactive).

Take `Cc1ccc(NC(=S)NC2CCCC2)cc1`: the inhibition was -15% (inactive).

`Oc1ccccc1/C=N/n1c(-c2cccs2)n[nH]c1=S`: the inhibition was -7.1% (inactive).

Regarding `COCCNC(=O)c1onc(CSc2cccc(C)c2)c1C(=O)O`, the inhibition was 13.5% (inactive).

Take `COC(=O)C(NC(=O)c1ccc(OC)cc1)(Nc1ncc(S(=O)(=O)c2ccc([N+](=O)[O-])cc2)s1)C(F)(F)F` (stereo not given): the inhibition is -3.1% (inactive).

Consider `O=C(O)c1ccccc1-c1ccccc1C(=O)Nc1cccc2ccccc12`, for which the inhibition was 7.4% (inactive).

For `C=CCNC(=S)NNc1ncnc2sc3c(c12)CC(C)(C)OC3`, the inhibition is 27.9% (inactive).

For `CCCCNC(=O)CSc1nc2n[nH]c(C)c2c(=N)n1-c1cccc(Cl)c1C`, the inhibition is 10.7% (inactive).

As to `COc1cc(/C=N/NC(=O)Nc2ccccc2)ccc1OCCOc1ccccc1C`, the inhibition is 51.1% (active).

For the compound `Cc1nnc(SCc2nc3ccccc3nc2C)s1`, the inhibition was -5.5% (inactive).

With `O=c1c([N+](=O)[O-])cc(C(F)(F)F)cn1Cc1cccc(Cl)c1`, the inhibition was 3.2% (inactive).

Consider `CSc1nc2nc3c(c(=O)n2[nH]1)CCC3`, for which the inhibition was 7.1% (inactive).

Consider `CCN(CC)c1ccc(/C=N/Nc2nc(C)cc(=O)[nH]2)cc1`, for which the inhibition was 11.9% (inactive).

As for `O=C(Cn1ccc([N+](=O)[O-])n1)NCc1cccs1`, the inhibition was 7.9% (inactive).

Consider `Cc1cc(C)c2c(-n3cccc3)c(NC(=O)OCc3ccccc3)sc2n1`, for which the inhibition is 25.4% (inactive).

Consider `COc1cccc(CNc2nc3nc4c(c(=O)n3[nH]2)CCC4)c1`, for which the inhibition is 15.2% (inactive).
